Screening data deposited in PubChem by National Center for Advancing Translational Sciences (NCATS).
Lamin A splicing = changes lamin A minigene splicing in HeLa cells | Potency, µM (highest dose often 46.1 µM), for inactives: at the highest dose ratio change, negative = inhibition, hits mostly inhibitors | hit rate 0.01% among 200,000 | HeLa LMNA splicing GFP/RFP minigene ratio, 48 h; active means well fitted inhibition curve with a large enough effect in the signal ratio, with a control signal flat, not every such curve was filed as active; inconclusive means small, poorly fitted or top-dose-only effect, or effect the other way, or a change in a side signal; the % refers to the signal ratio; further: on the % scale 0 is the no-effect control and ±100 the full control effect
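S3 HeLa cells stably expressing lamin A-EGFP splicing minigene plus DsRed2, 600 cells/well, 48 h compound exposure at 37C. Laser-scanning cytometry; analysed as GFP (500-530 nm)/RFP (575-640 nm) total intensity ratio; 0.5% DMSO vehicle.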
HttQ103 aggreg = mutant huntingtin aggregation inhibition | AID 1688 | PC12 HttQ103-GFP aggregates, Acumen cytometry, 40 h | hit rate 1.1% among 220,000 | Potency, µM (series often up to 46.1 µM), for the others: at the highest dose activity change, negative = inhibition, most hits filed as inhibitors; further: on the % scale 0 is the no-effect control and ±100 the full control effect; nearly all actives have a fitted effect of over 60% in size
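Aggregate formation scored by laser-scanning cytometer (488 excitation, 500–530 emission) in lysed PC12 cells expressing Q103-GFP after 100 nM tebufenozide induction; library tested in dose series, with ATPLite reagent added in the multiplex.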
HPGD inh = HPGD (human) dehydrogenase inhibition; purified HPGD, NADH fluorescence kinetic, PGE2 substrate; Potency, µM, without a hit: at the top dose activity change, negative = inhibition, actives largely listed as inhibitors; hit rate 4.3% among 150,000; active means well fitted inhibition curve with a large enough effect, not every such curve was filed as active; inconclusive means small, poorly fitted or top-dose-only effect, or another doubt; inactive means no such curve, though single readings can be large or run the other way; further: on the % scale 0 is the no-effect control and ±100 the full control effect
Target sequence (P15428 whole entry, looked up): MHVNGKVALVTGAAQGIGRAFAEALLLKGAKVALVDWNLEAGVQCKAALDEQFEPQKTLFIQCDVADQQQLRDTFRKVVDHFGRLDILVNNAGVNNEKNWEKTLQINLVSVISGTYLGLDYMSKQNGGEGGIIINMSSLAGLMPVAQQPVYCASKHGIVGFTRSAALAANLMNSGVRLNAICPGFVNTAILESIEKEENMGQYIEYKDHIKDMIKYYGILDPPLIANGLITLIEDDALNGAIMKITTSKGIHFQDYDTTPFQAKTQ
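NADH formation kinetics: reaction with 30 uM PGE2 and 1 mM NAD+ (final), 20 nM enzyme, Tris-HCl pH 8 with Tween 20, after 15 min compound preincubation at room temperature. Fluorescence change, last versus first of five reads.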
ALDH1A1 inh = blocks purified human ALDH1A1 activity | Purified ALDH1A1, NADH fluorescence, propionaldehyde substrate | AID 1030 | hit rate 7.3% among 220,000 | P00352 | Potency, µM (highest dose often 75.3 µM), for the others: at the highest dose activity, negative = inhibition, actives largely listed as inhibitors; active means well fitted inhibition curve with a large enough effect, not every such curve was filed as active; inconclusive means small, poorly fitted or top-dose-only effect, or another doubt; inactive means no such curve, though single readings can be large or run the other way;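 further: plate controls were no enzyme wells and a reference inhibitor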
Target sequence (P00352 whole entry, looked up): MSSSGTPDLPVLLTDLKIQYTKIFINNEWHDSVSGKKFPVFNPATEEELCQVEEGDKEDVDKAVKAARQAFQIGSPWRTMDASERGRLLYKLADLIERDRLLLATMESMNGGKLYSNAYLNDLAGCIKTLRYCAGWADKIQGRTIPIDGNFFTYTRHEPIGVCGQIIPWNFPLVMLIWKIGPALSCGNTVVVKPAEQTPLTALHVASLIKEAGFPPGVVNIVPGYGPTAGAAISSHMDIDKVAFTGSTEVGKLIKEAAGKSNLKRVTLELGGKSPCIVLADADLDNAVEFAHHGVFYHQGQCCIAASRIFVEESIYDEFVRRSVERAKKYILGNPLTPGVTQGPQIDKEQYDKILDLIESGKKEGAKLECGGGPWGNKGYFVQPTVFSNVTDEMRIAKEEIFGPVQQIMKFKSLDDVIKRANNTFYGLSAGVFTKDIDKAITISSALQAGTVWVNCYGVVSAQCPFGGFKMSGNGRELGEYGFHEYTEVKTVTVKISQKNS
HTT cytoprotect = protects HTT-Q103 PC12 cells, measured by ATP | AID 1471 | Potency, µM (titrated, usually from 56.4 µM), for the others: cytoprotection (ATP increase), usual class: activators | PC12 HTT-Q103 induced, cytoprotection, ATP luminescence, 40 h | hit rate 0.14% among 230,000; further: % of control where 0% means no effect; nearly all actives have a fitted effect of over 45% in size
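Readout: ATPlite luminescence (ATP level). Model: stable PC12, inducible Htt exon1 Q103-GFP. Inducer: tebufenozide, 100 nM final. Compounds: dose series. No G418 in medium.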
* = called active by the depositor; ? = inconclusive; nt = not tested or not shown; [ ] = dose if it differs, or a comment. Shown are actives, neighbours in structure and some others; about 8.8% of the full set was active somewhere. Unless noted, the call rests on the fitted dose curve; in most records, active means well fitted curve in the direction sought with a large enough effect; inconclusive means small, poorly fitted or top-dose-only effect, or another doubt; inactive means no such curve, though single readings can be large; an effect the other way counts as inactive or inconclusive. Potency means the concentration at half of the fitted maximal effect.

SMILES | Lamin A splicing | HttQ103 aggreg | HPGD inh | ALDH1A1 inh | HTT cytoprotect
CCOC(=O)c1cc(-c2ccccc2)n(CC(=O)N(C)c2ccc(OC)cc2)c1C | 5%[46 µM] | nt | nt | nt | nt
Cc1ccc2c(c1)C(C)(C)[C@]1(C)NC(=O)CCN21 | 1% | ? | -13% | 40µM* | 19%
COc1ccc(CC(=O)Nc2cccc(-c3nnc(-c4cccc(C)c4)o3)c2)cc1OC | ? | 11µM* | ? | ? | -28%[10 µM]
CCC1CCCCN1C(=O)Cn1c(=O)n(-c2ccccc2C(F)(F)F)c(=O)c2c(C)c(C(=O)N(C)C)sc21 (stereo unspecified) | 12%[46 µM] | nt | nt | nt | nt
CN(c1ccccc1)S(=O)(=O)c1ccc(NC(=S)NC(=O)C2CC2)cc1 | ? | 6% | -7% | ? | 9%[10 µM]
Cc1cc(Cl)ccc1NC(=S)NCCCO | 16% | 8% | -3% | -3% | 22%[0.074 µM]
COc1ccc(OCC(=O)N2CCN(C(=O)c3ccco3)CC2)cc1 | 16% | 22% | -9% | 10µM* | -11%
CN1CCN(C(CNC(=O)C(=O)Nc2ccc(F)cc2F)c2ccc3c(c2)OCO3)CC1 (stereo unspecified) | 4%[46 µM] | nt | nt | nt | nt
O=C(CSc1nc2cc(Cl)ccc2s1)N1CCN(C(=O)c2ccco2)CC1 | -5% | 10% | -15% | ? | 3%[10 µM]
CCc1cc2cccc(C)c2nc1SCC(=O)c1ccc(NC(C)=O)cc1 | 8% | 5% | -12% | ? | 17%[10 µM]
CC(=O)N1CCc2c(sc(NC(=O)c3ccc([N+](=O)[O-])o3)c2C#N)C1 | ? | 5%[9.22 µM] | nt | 3.2µM* | -108%
CCOC(=O)C1(C)/C(=N/Nc2ccccc2)C(=O)C(=O)N1c1ccccc1 (stereo unspecified) | 5% | 32% | -15% | ? | 4%
CCOc1cccc(=O)c2c(C)n(CC(=O)c3ccccc3)c(C)c12 | nt | -2%[9.22 µM] | nt | 8.9µM* | 8%[10 µM]
Nc1ccc(N2CCCCC2)cc1N1CCCCC1 | ? | ? | -1% | 4µM* | -23%[10 µM]
CC(C)(C)OC(=O)N1CCC(c2c(C(=O)N3CCN(C(=O)c4ccco4)CC3)cnn2-c2ccccc2Cl)CC1 | -10%[46 µM] | nt | nt | nt | nt
O=C(O/N=C1\CCS(=O)(=O)c2sccc21)c1ccc(F)cc1 | 2%[46 µM] | -1% | nt | -3% | -10%
C/C(=N\NC(=O)CCCNc1ccc(C)cc1)c1ccccn1 | ? | -27% | 1% | 0% | nt
COc1ccc(-c2nc3cc(NC(=O)COc4ccccc4C)ccc3o2)cc1 | 18%[46 µM] | nt | nt | nt | nt
Cc1cc(C(F)(F)F)c2c(=O)[nH]c(=O)n(Cc3ccccc3)c2n1 | 6% | -1% | 10µM* | 11% | -4%
COc1cc(/C=N/NC(=S)Nc2cccc(S(=O)(=O)N(C)C)c2)cc(OC)c1O | ? | 6% | -26% | 22µM* | ?
O=S(=O)(NC(=S)NC1CCCCC1)c1cccs1 | nt | 9% | nt | 5.6µM* | nt
CC(C)(C)Nc1oc(-c2ccccc2)nc1-c1ccccc1F | nt | nt | -11% | -5% | 8%
CSc1ccccc1NC(=O)c1ccccn1 | 2%[46 µM] | -24% | nt | 6% | -24%
COc1ccc(C2/C(=C(/O)c3ccc(C)cc3)C(=O)C(=O)N2C)cc1 (stereo unspecified) | -10% | 7% | -11% | 0% | 4%[10 µM]
O=C(CSc1nc2c([nH]c3ccccc32)c(=O)n1-c1ccccc1)Nc1ccc(Cl)c(Cl)c1 | 0%[46 µM] | nt | nt | nt | nt
SMILES | Lamin A splicing | HttQ103 aggreg | HPGD inh | ALDH1A1 inh | HTT cytoprotect
COC(=O)c1ccc2c(=O)n(CCCN3CCCC3=O)c(=S)[nH]c2c1 | 1% | 14% | ? | ? | -1%[0.074 µM]
Cn1c(=O)c2cc(S(=O)(=O)Nc3cc(C(=O)O)cc(C(=O)O)c3)ccc2n(C)c1=O | nt | 0% | nt | 3% | -7%
CCOC(=O)Cc1nc2cc(Cl)ccc2o1 | nt | -13%[9.22 µM] | nt | 2% | 8%[10 µM]
CCCCc1cc(=O)oc2cc(C)cc(O)c12 | 7% | ? | -12% | 8.9µM* | -17%
c1ccc(-c2noc(CSc3nnc(Cc4cccs4)n3-c3ccccc3)n2)cc1 | ? | -8% | -1% | ? | -15%[0.074 µM]
COc1ccccc1NS(=O)(=O)c1cc(NC(=O)c2cnccn2)ccc1N1CCOCC1 | nt | 0%[9.22 µM] | nt | nt | 12%[10 µM]
Cc1c(C(=O)OCC(=O)Nc2ccc3c(c2)OCO3)cccc1[N+](=O)[O-] | -17% | 8% | -11% | 8.9µM* | -6%[10 µM]
Cc1ccccc1-n1c([C@@H]2C[C@H]2c2ccccc2)n[nH]c1=S | nt | -6%[9.22 µM] | nt | ? | 7%[10 µM]
CC(=O)OCC(=O)N1CCN(c2ccc([N+](=O)[O-])cc2)CC1 | -2% | 5% | -8% | ? | -1%[10 µM]
CCOC(=O)C(C)Sc1nc2c(c(=O)[nH]c(=O)n2C)n1C/C=C(/C)Cl (stereo unspecified) | -1% | 11% | 22µM* | 7.1µM* | -1%[0.074 µM]
CCOc1cc(CNC(=O)c2ccc(C)c(NC(=O)c3nsc4ccccc34)c2)ccc1OC | 6%[46 µM] | nt | nt | nt | nt
COc1ccc(OCC(=O)NNC(=O)C(=O)Nc2ccc(C)cc2)cc1 | 22% | -5% | -13% | -5% | nt
COc1ccc(NS(=O)(=O)c2cccc3cccnc23)cc1 | 1% | 13µM* | -7% | -3% | -20%[10 µM]
O=C(COc1ccc([N+](=O)[O-])cc1)N(Cc1ccccc1)Cc1ccccc1 | ? | -29% | -3% | 14µM* | -15%[10 µM]
CC(C)(C)NC(=O)CSc1nnc(-c2ccncc2)o1 | 9% | -32% | -5% | 3% | nt
N#Cc1c(SCC(=O)O)nc(-c2ccccc2)c2c1CCCC2 | 7% | ? | nt | 18µM* | -22%
CC(C)N1C(=O)S/C(=C/c2ccc3c(c2)n(C)c(=O)n3C)C1=O | ? | 2% | ? | 8.9µM* | -8%
Fc1ccc2[nH]c3c(N4CCc5ccccc5C4)ncnc3c2c1 | nt | 3%[9.22 µM] | nt | -14% | 7%[10 µM]
CS(=O)(=O)N1CCCC(C(=O)NCCc2ccc(Cl)cc2)C1 (stereo unspecified) | -10% | 7% | -9% | -2% | -53%
COc1ccccc1C(=O)Nc1cccc(C(=O)OCc2cc(=O)n3nc(C)sc3n2)c1 | 5%[46 µM] | nt | nt | nt | nt
O=C(COC(=O)C1CCC1)NCc1ccccc1Cl | 3% | -9% | 8.9µM* | ? | -6%[10 µM]
N#C/C(=C(/O)c1ccc(-c2cccc([N+](=O)[O-])c2)o1)c1nc2ccccc2s1 | nt | 11µM* | nt | ? | -136%
O=C(NCCOc1ccc(Cl)cc1)C1CC(=O)N(c2ccc(F)cc2)C1 (stereo unspecified) | ? | -6% | -12% | 25µM* | -5%[10 µM]
CCN(CC)C(=O)c1ccc2c(c1)nnn2C | -4% | 6% | 16µM* | 11% | nt
Cc1n[nH]c(=S)n1Cc1ccccc1 | nt | 0%[9.22 µM] | nt | nt | 2%[10 µM]
COCCCNC(=O)C1CCN(C(=O)c2cc3sccc3n2Cc2ccc(F)cc2)CC1 | -4% | -2% | -1% | 10µM* | 7%[10 µM]
COc1ccc(CNC2CCCC2)c(OC)c1OC | -3% | -17% | -13% | -2% | 15%
